# Sampled rows, rich in hits. Any-hit rate of the full collection: about 1.4%.
# MEX-5 binding: MEX-5 zinc finger RNA-binding disruptors – biochemical, C. elegans, fluorescence polarization, MLPCN library, primary screen; AID 1832, 2009; hit rate 0.38% among 300,000; MEX-5/FITC-TCR2 RNA binding; hits give low values; activity score (negative = inhibition of binding), % at 10 µM;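 active = inhibition past about -25% in most replicates, and total fluorescence under double the plate's negative control median, limit read from the data; inconclusive = replicates evenly split on the limit, or fluorescence at least double controls; inactive = too little inhibition in most replicates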;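 also: 0% = DMSO and -100% = 5 µM competing unlabeled TCR2 RNA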
# MCL1 BIM primary: inhibitors of MCL1 binding to BIM-BH3, primary screen, biochemical, fluorescence polarization; Induced myeloid leukemia cell differentiation protein Mcl-1 (Homo sapiens), Q07820; GST-MCL1 / FITC-Bim-BH3 fluorescence polarization; inhibition, % at 10.9 µM; hit rate 0.68% among 320,000; AID 2057, 2009;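 active = inhibition above the mean inhibition of all tested compounds plus 3 SD, set per campaign, cut at about 40% in these data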;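 also: 0% = DMSO wells and 100% = unlabeled Bim-BH3 peptide control; higher means more loss of mP so more displacement of Bim peptide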
# BCLXL inh: inhibitors of human Bcl-xL, primary screen, biochemical, fluorescence polarization, HTS; Bcl-2-like protein 1 (Homo sapiens), Q07817; GST-Bcl-xL / FITC-Bim BH3 peptide fluorescence polarization; inhibition, % at 10.9 µM; hit rate 0.7% among 320,000; AID 2129, 2009;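 active = inhibition above the mean of all tested compounds plus 3 SD, cutoff set per campaign, cut at about 30% in these data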;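 also: 0% = DMSO wells and 100% = unlabeled Bim-BH3 peptide competitor; inhibitors lower millipolarization by displacing the labeled peptide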
# Target sequence (Q07817 whole entry, looked up): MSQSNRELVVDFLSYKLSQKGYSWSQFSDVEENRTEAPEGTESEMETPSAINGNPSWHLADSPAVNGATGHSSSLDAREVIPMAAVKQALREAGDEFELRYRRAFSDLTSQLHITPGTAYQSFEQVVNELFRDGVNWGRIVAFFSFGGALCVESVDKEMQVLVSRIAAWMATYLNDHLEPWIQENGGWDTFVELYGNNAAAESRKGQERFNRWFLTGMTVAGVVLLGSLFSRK
# GLD-1 RNA inh: GLD-1/TGE RNA complex disruptors, primary screen, biochemical, fluorescence polarization | inhibition, % at 5.96 µM | hit rate 0.44% among 320,000 | AID 2280, 2010 | Female germline-specific tumor suppressor gld-1 (Caenorhabditis elegans), Q17339 | purified GLD-1 + fluorescein TGE RNA;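 active = percent inhibition above a per-plate cutoff, the plate mean of test compounds plus 3 SD, cut at about 30% in these data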;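 also: 0% = DMSO wells with GLD-1 and probe and 100% = wells lacking GLD-1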
# Target sequence (Q17339 whole entry, looked up): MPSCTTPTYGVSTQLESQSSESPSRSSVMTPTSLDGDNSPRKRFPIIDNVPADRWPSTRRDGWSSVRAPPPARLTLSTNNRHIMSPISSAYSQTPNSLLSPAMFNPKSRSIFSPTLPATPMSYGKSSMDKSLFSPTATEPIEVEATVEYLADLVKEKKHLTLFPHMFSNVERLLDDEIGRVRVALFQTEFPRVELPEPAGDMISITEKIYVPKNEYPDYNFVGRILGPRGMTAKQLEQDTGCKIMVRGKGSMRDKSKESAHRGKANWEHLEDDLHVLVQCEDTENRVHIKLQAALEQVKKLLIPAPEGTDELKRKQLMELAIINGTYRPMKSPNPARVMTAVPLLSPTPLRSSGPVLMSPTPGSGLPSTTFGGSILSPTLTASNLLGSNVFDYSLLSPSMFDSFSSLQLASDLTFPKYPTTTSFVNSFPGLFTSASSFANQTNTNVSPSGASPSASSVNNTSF
# EBV gp42 block: Epstein-Barr virus gp42 inhibitors, primary screen, biochemical, uHTS, fluorescence polarization | Fluorescence polarization binding assay, mP read-out | inhibition, % (tested at 21.74 µM) | hit rate 0.42% among 220,000; in the data active = inhibition above about 50%
# eLon inh: inhibitors of E. coli Lon protease, primary screen, biochemical, fluorescence polarization | P0A9M0 | hit rate 0.42% among 360,000 | inhibition, % at 7.94 µM | purified E. coli Lon protease; in the data active = inhibition above about 13%, passing the limit was not always enough;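 also: 0% = enzyme with probe and DMSO and 100% = no enzyme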
# Bcl-xL conf: Bcl-xL inhibitors blocking Bim BH3 binding, confirmation, counter-screen for MCL1 inhibitor project, biochemical, fluorescence polarization | shares compounds with MCL1 BIM primary | GST-Bcl-xL / FITC-Bim BH3 peptide FP binding | inhibition, % at 10.9 µM | hit rate 54% among 1,700;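 active = inhibition above a cutoff equal to the mean inhibition of all tested compounds plus 3 SD, cut at about 30% in these data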;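 also: 0% = DMSO wells and 100% = unlabeled Bim BH3 control peptide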
# MCL1 inh confirm: inhibitors of MCL1 binding to BIM-BH3, confirmation, biochemical, fluorescence polarization, triplicate | shares compounds with MCL1 BIM primary | AID 2168, 2009 | inhibition, % at 10.9 µM | hit rate 61% among 1,700 | GST-MCL1 / FITC-Bim-BH3 fluorescence polarization;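 active = inhibition above the average of all tested compounds plus 3 SD, cut at about 40% in these data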;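 also: 0% = DMSO wells and 100% = unlabeled Bim-BH3 control peptide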
# * hit, by the source's call; ? = inconclusive; nt = not tested or not shown; + = active, no number.
SMILES,MEX-5 binding,MCL1 BIM primary,BCLXL inh,GLD-1 RNA inh,EBV gp42 block,eLon inh,Bcl-xL conf,MCL1 inh confirm
CCOC(=O)COn1c(=O)c(-c2ccc(OC)c(OC)c2)[n+]([O-])c2ccccc21,-10.7,71.8*,14.1,4.5,-8.7,nt,18.4,13.2
COc1ccc(CCNC(=O)c2c(N)no[n+]2[O-])cc1OC,-3.0,95.8*,4.8,6.1,-0.2,1.0,1.6,-0.9
CCN1/C(=C/C=C/c2sc3ccccc3[n+]2CC)Sc2ccccc21,?,+,+,-0.1,nt,29.6,+,+
O=C(C1=C(O)C(=O)N(c2nc3ccc(Cl)cc3s2)C1c1ccco1)c1ccco1 (centres undefined),nt,56.6*,19.3,1.2,nt,-26.8,26.1,47.6*
COc1ccc(N2C(=O)[C@@H]3[C@H](C2=O)[C@H]2c4ccccc4C=CN2[C@@H]3C(=O)Nc2ccccc2)cc1,nt,-49.9,-33.2,-12.1,-12.7,-92.0,nt,nt
Brc1ccc(-c2csc3ncnc(-n4nnc5ccccc54)c23)cc1,-0.7,0.4,-1.9,-5.1,5.5,-9.0,nt,nt
Cc1ccc(N=Nc2c(O)n(CN3CCOCC3)c3ccccc23)cc1,-27.8*,77.6*,96.4*,89.1*,94.0*,-15.6,-22.3,-36.0
Cn1ccc2cc3c(cc21)CCN3C(=O)Nc1cccnc1,nt,46.5*,17.3,-2.8,nt,7.3,38.6*,49.6*
CC1CCN(Cc2c(O)ccc3c2O/C(=C\c2ccco2)C3=O)CC1,?,149.1*,122.5*,68.4*,35.4,0.7,118.6*,139.8*
COc1ccc(CCNc2nc3ccccc3n3nnnc23)cc1OC,-1.2,54.8*,53.9*,15.5,2.6,-29.7,28.6,29.6
CC/C(=N/Nc1ccc(Cl)cc1)c1cnnc(SC)n1,nt,11.1,10.2,6.4,1.5,8.8,nt,nt
Cc1ccccc1OCC(=O)OCC(=O)NCC1CCCO1 (centres undefined),-0.3,8.3,4.4,3.9,-2.6,-12.0,nt,nt
CCc1sc(C(C2C(=O)CC(C)(C)CC2=O)C2C(=O)CC(C)(C)CC2=O)cc1[N+](=O)[O-],-4.0,43.0*,16.2,7.8,7.3,11.4,15.1,56.6*
CSc1nc(N)nc(C(C)C)n1,0.4,66.4*,6.9,0.0,-15.2,-0.2,11.6,18.7
COCCCn1c(=NC(=O)c2ccccc2)c(C#N)cc2c(=O)n3cccc(C)c3nc21,?,+,181.0*,127.5*,51.5*,84.3*,76.2*,105.3*
CN(c1nc(-c2ccc(Br)cc2)cs1)C1CCS(=O)(=O)C1 (centres undefined),-1.4,-18.7,-13.9,-7.1,-10.2,2.5,nt,nt
CCOC(=O)c1sc2nc3c(SCCC#N)cc(C(=O)c4cc(F)ccc4O)cn3c(=O)c2c1C,4.6,-15.3,-2.5,-4.3,-61.3,-22.4,nt,nt
CNC(=O)OCN1C(=O)C2CC=CCC2C1=O (centres undefined),nt,nt,nt,nt,nt,6.2,nt,nt
O=C(NC1CCCCC1)C1CC(=O)N(c2ccccc2)C1 (centres undefined),1.8,2.2,-1.1,2.3,nt,-1.4,nt,nt
COCCN=c1scc(-c2cccs2)n1/N=C/c1ccc(O)c(O)c1O,-1.5,48.6*,13.5,2.5,16.6,8.1,64.9*,93.5*
O=C(Nc1cc(Cl)ccc1Cl)c1noc2c1CCCC2,2.4,4.1,3.0,3.2,-9.9,3.4,nt,nt
CSc1ccc(C2NC(=O)c3c(sc4c3CCN(C)C4)N2)cc1 (centres undefined),-1.8,39.2,-10.7,-79.1,-16.1,-164.3,nt,nt
O=C1C=C(c2ccc(F)c(Cl)c2)C[C@@H](c2ccc(F)cc2)C1,nt,-13.7,2.6,1.0,nt,0.2,nt,nt
CC(=O)Nc1nc(-c2cccs2)cs1,1.4,8.3,6.4,2.3,-14.4,-8.7,nt,nt
CCc1n[nH]c(=S)n1/N=C/c1cc(OC)cc([N+](=O)[O-])c1O,-6.9,59.9*,4.8,4.1,-7.1,0.9,16.4,67.7*
SMILES,MEX-5 binding,MCL1 BIM primary,BCLXL inh,GLD-1 RNA inh,EBV gp42 block,eLon inh,Bcl-xL conf,MCL1 inh confirm
CSc1nsc(/C=C/Nc2ccc(O)cc2C)c1C#N,-0.9,49.0*,60.2*,70.6*,-1.0,5.0,43.3*,8.4
CCOC(=O)C1CCN(C(=O)C2CCN(S(=O)(=O)c3cc(Cl)ccc3OCC)CC2)CC1,0.0,-12.8,-5.7,3.2,nt,-4.2,nt,nt
Cc1ccc(C(=O)O)cc1-c1ccc(/C=C2/NC(=O)N(c3ccccc3)C2=O)o1,0.0,52.3*,21.5,-0.7,-3.8,-13.0,36.2*,62.8*
CCc1nnc(NC(=O)c2cc(-c3ccco3)nc3ccccc23)s1,-1.8,51.2*,24.4,5.9,25.3,-2.4,31.6*,72.3*
CCOC(=O)C1C(c2ccc(O)c(OC)c2)NC(=O)NC1(O)C(F)(F)F (centres undefined),-1.0,1.4,0.2,8.6,nt,-7.0,nt,nt
O=c1[nH]c(SCc2nc3c(cnn3-c3ccccc3)c(=O)[nH]2)nc2ccccc12,nt,nt,nt,nt,-83.9,4.2,nt,nt
CCOC(=O)C1=C(COC(=O)Cc2ccc(Cl)cc2)NC(=O)NC1C (centres undefined),nt,-12.5,-5.1,4.6,nt,-13.0,nt,nt
COc1cc(OC)c(OC)cc1/C=C1/Cc2ccccc2C1=O,?,111.5*,18.3,-74.7,nt,-86.0,84.5*,102.8*
O=C(CCCN1C(=O)/C(=C\c2ccco2)SC1=S)Nc1ccc(O)cc1C(=O)O,-17.5,71.1*,39.5*,-0.3,nt,-3.8,51.4*,77.5*
COc1ccc(NC(=O)c2cc(-c3ccco3)nc3ccccc23)cc1S(=O)(=O)N1CCOCC1,-6.0,42.5*,8.9,3.3,42.5,-7.8,38.2*,37.5
Cc1cc2cc(CCNC(=O)c3ccc(C)c([N+](=O)[O-])c3)c(=O)[nH]c2cc1C,1.4,-2.2,0.7,2.1,3.8,-0.3,nt,nt
COc1ccc(/C=N/Nc2cc(=O)n(C)c(=O)n2C)cc1OC,-0.4,-4.2,1.6,1.3,-1.7,0.9,nt,nt
C/C(=N/NC(=O)c1ccc(C)nc1)c1ccc2c(c1)CCCC2,-2.2,-4.7,0.0,5.2,6.8,-0.5,nt,nt

# Assay outcomes from PubChem BioAssay.
